Screening data deposited in PubChem by National Center for Advancing Translational Sciences (NCATS).
Shown are actives, neighbours in structure and some others; about 11% of the full set was active somewhere.
SW480 rereplic = A quantitative high throughput screen for small molecules that induce DNA re-replication in SW480 colon adenocarcinoma cells | 1.8% of 340,000 active | SW480 DNA re-replication, Hoechst DNA content imaging, 48 h | Potency, µM (series often up to 46.1 µM), for the others: at the top dose re-replication activation, usual class: activators | AID 624297, 2012; further: potency means the concentration at half of the fitted maximal effect; % of control where 0% means no effect; nearly all actives have a fitted effect of over 55% in size
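Treated cells incubate 48 hr (37 C, 5% CO2), are stained 40 min with Hoechst, and nuclear fluorescence is enumerated; a rise in nuclei with high DNA signal marks re-replication.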
MCF10A rerep = A quantitative high throughput screen for small molecules that induce DNA re-replication in MCF 10a normal breast cells; 2.9% of 350,000 active; MCF 10A DNA re-replication, Hoechst nuclear intensity, 48 h; Potency, µM (highest dose often 46.1 µM), for inactives: at the highest dose activity, positive = re-replication, hits mostly activators; further: potency means the concentration at half of the fitted maximal effect; % of control where 0% means no effect; nearly all actives have a fitted effect of over 50% in size
Gal4-VP16 FLuc = VP16 counterscreen qHTS for inhibitors of ROR gamma transcriptional activity; Potency, µM (titrated, usually from 53.6 µM), for the others: at the highest dose activity, negative = inhibition, most hits filed as inhibitors; AID 2546, 2010; 3.5% of 310,000 active; Drosophila S2 Gal4-VP16 UAS-luciferase, luminescence, 20 h;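 further: Gal4-VP16 expression switched on by copper sulfate through the metallothionein promoter; potency means the concentration at half of the fitted maximal effect; on the % scale 0 is the no-effect control and ±100 the full control effect; nearly all actives have a fitted effect of over 50% in size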
IL-1B inflam inh = qHTS for Inhibitors of Inflammasome Signaling: IL-1-beta AlphaLISA Primary Screen | THP-1 LPS/ATP IL-1B secretion, AlphaLISA, 16 h; active compounds read low | activity change, % at 57.5 µM | 4.7% of 360,000 active; in the data active means activity change below about -50%; inconclusive means mostly about -30% to -49%; further: on the % scale 0 is the no-effect control and ±100 the full control effect
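THP-1 cells pretreated 1 hr with compounds (up to 57.5 uM final), then stimulated with LPS (250 ng/mL final) plus ATP (1.25 mM final); secreted IL-1B measured by AlphaLISA after 16 hr, decreased signal indicating inhibition.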
RORg inh = qHTS for inhibitors of ROR gamma transcriptional activity | 5.4% of 310,000 active | Nuclear receptor ROR-gamma (Mus musculus), P51450 | Potency, µM (series often up to 53.6 µM), without a hit: at the top dose activity change, negative = inhibition, most hits filed as inhibitors | Drosophila S2 Gal4-RORgamma UAS-luciferase reporter, 20 h; further: potency means the concentration at half of the fitted maximal effect; on the % scale 0 is the no-effect control and ±100 the full control effect; nearly all actives have a fitted effect of over 60% in size
Target sequence (P51450 whole entry, looked up, the tested form may be a part): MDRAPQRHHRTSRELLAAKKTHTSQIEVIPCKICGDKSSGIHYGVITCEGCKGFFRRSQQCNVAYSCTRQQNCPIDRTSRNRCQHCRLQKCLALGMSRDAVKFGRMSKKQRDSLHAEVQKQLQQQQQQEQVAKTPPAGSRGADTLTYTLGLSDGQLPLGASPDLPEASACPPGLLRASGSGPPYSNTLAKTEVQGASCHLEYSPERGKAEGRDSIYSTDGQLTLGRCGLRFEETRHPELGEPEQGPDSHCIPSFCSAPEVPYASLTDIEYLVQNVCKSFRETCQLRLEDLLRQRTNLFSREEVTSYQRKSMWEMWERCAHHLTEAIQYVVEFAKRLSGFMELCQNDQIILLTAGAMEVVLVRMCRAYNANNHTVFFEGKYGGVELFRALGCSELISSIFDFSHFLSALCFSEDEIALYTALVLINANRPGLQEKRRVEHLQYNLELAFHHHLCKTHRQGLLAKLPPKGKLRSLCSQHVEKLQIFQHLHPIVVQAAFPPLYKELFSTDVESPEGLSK
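Stably transfected Drosophila Schneider cells are the test system, with ROR gamma fused to Gal4 and luciferase under UAS control; luminescence is read after 20 hr of 700 uM copper sulfate induction at ambient temperature.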
* hit, by the source's call; ? = inconclusive; / = not tested or not shown; [ ] = dose if it differs, or a comment. Unless noted, the call rests on the fitted dose curve; in most records, active means well fitted curve in the direction sought with a large enough effect; inconclusive means small, poorly fitted or top-dose-only effect, or another doubt; inactive means no such curve, though single readings can be large; an effect the other way counts as inactive or inconclusive.

SMILES	SW480 rereplic	MCF10A rerep	Gal4-VP16 FLuc	IL-1B inflam inh	RORg inh
COc1ccc(/C=C/C(=O)c2ccc3c(c2)OCCO3)cc1[N+](=O)[O-]	12µM*	3.7µM*	1%	-55*	0%
CC1CC2(CC(C)(C(=O)CSc3n[nH]c(-c4ccccc4Cl)n3)OC2=O)C(=O)O1 (stereo unspecified)	?	1%	?	20	10µM*
CCCn1c(=O)c2ccccc2n2c(SCCOc3ccc(OC)cc3)nnc12	-2%	-14%	0%	-4	-6%
COC(=O)C1=CN(c2ccc(OC)cc2)C(N)=C(C#N)C1c1ccccc1F (stereo unspecified)	/	/	/	25	/
Cc1cccc(CSCc2ccc(C(=O)NC(C)C)o2)c1	-2%	4%	-14%	0	?
Cc1ccc(NC(=O)CSCC(=O)Nc2ccccc2N2CCCCC2)cc1	4%	?	/	-63*	/
CC(C)c1cc(NC(=O)CCl)on1	?	?	?	-79*	?
N#Cc1c(NC(=S)NC(=O)Cc2cccs2)sc2c1CCCCC2	-8%	6%	16µM*	-2	5µM*
CCOC(=O)[C@]12CCC=C1N(Cc1ccco1)C(=O)[C@H](CC(=O)NCc1cccc3ccccc13)C2	/	/	/	-14	/
O=C(CCc1ccccc1)Nc1nnc(-c2ccc3c(c2)OCCO3)o1	0%	?	?	9	6.3µM*
COC(=O)c1sccc1NC(=O)c1ccc(OC)cc1	-1%	9%	0%	20	-32%
COc1ccc(C2CC(c3ccc(Br)cc3)=NN2C(=O)CSC2=NCCS2)cc1 (stereo unspecified)	?	19%	4%	-65*	-1%
O=C(CSC1=NCCS1)NC(c1ccccc1)c1ccccc1	?	?	?	-72*	2%
COc1ccc(N=C(NN)c2ccc3ccccc3n2)cc1	-7%	?	?	0	10µM*
COc1ccc(NC(=O)NNC(=O)c2ccc(Cl)cc2Cl)cc1OC	-2%	2%	-2%	-3	36%
O=S(=O)(Nc1nc2ccccc2nc1Nc1ccc(N2CCOCC2)cc1)c1cc(Cl)ccc1Cl	1%	?	1%	32	?
CN(C)CCCO[C@H]1[C@@H]2OC(C)(C)O[C@@H]2O[C@@H]1[C@H](O)CO	/	/	1%[17 µM]	/	1%[16.9 µM]
CC(=O)N(c1ccccc1)C(C(=O)c1ccccc1)c1ccccc1 (stereo unspecified)	1%	0%	/	?	/
CC(C)C(C)NC(=O)CSc1nc2scc(-c3ccco3)c2c(=O)n1-c1ccccc1 (stereo unspecified)	-5%	13%	14µM*	-21	?
Cc1cccn2c(=O)cc(COC(=O)C(C)Oc3ccccc3)nc12 (stereo unspecified)	-1%	8%	/	-6	/
C=CCNC(=O)/C(C#N)=C/c1ccccc1[N+](=O)[O-]	?	0%	?	-62*	-17%
CCOC(=O)c1c(C)[nH]c(C2=NNC(=Nc3ccccc3OC)SC2)c1C	?	12%	-12%	-62*	1%
CCOC(=O)[C@]12CCCC=C1N(Cc1ccc3c(c1)OCO3)C(=O)[C@H](CC(=O)NCCCCc1ccccc1)C2	/	/	/	-63*	/
O=C(Cc1ccc(Br)cc1)NC1CCCc2ccccc21 (stereo unspecified)	18%	57%	-5%	8	-21%
N#C/C(=C/c1ccc([N+](=O)[O-])cc1)C(=O)Nc1ccccc1O	18%	16%	?	-63*	15%
SMILES	SW480 rereplic	MCF10A rerep	Gal4-VP16 FLuc	IL-1B inflam inh	RORg inh
CCOc1ccc(CNC(=O)Cn2ccc3cc(S(=O)(=O)N4CCCC4)ccc32)cc1	-9%	0%	-2%	12	26%
Cc1ccc(NC(=O)CCC(=O)N/N=C/c2cccs2)cc1C	?	-1%	-9%	-3	29%
O=C(COc1ccc(S(=O)(=O)NCc2ccccc2)cc1)NCc1cccnc1	7%	0%	3%	0	3%
O=C(CSc1nc2ccc(Cl)cc2[nH]1)Nc1ccc2[nH]c(=O)[nH]c2c1	-2%	6%	/	31	/
S=c1[nH]cnc2sc(-c3ccccc3)cc12	-3%	7%	4.5µM*	-1	1.4µM*
CCOC(=O)c1cc(-c2cccs2)nc2c1c(C)nn2-c1ccccn1	-7%	?	7.1µM*	-79*	1.8µM*
CCOc1ccc(-c2[nH]ncc2-c2ccc(Cl)cc2)c(O)c1	?	?	?	-8	11µM*
CC(C)CNC(=O)c1nn(Cc2ccccc2)c(=O)c2ccccc12	-2%	?	-4%	50	7%
CCOC(=O)C1=C(CNCCc2ccc(Cl)cc2)NC(=O)NC1c1cccc([N+](=O)[O-])c1 (stereo unspecified)	21%	?	-4%	-65*	24%
CC(=O)Nc1ccc(Oc2ccc([N+](=O)[O-])cc2Cl)cc1	-1%	1%	6%	-73*	1%
O=C(CN1CCN(S(=O)(=O)c2ccc(Br)cc2)CC1)N/N=C/c1ccc(Cl)c([N+](=O)[O-])c1	1%	16µM*	-18%	-90*	?
O=C(NCCc1ccccc1)C(c1cccs1)N(C(=O)CCl)c1ccc(Cl)cc1 (stereo unspecified)	10µM*	12µM*	?	-98*	?
COc1ccc(CCNC(=O)CCc2cc(OC)c(OC)c(OC)c2)cc1	-7%	10%	1%	-1	6%
Cc1[nH]n(-c2ccccc2)c(=O)c1C(c1ccc(C(=O)O)cc1)c1c(C)[nH]n(-c2ccccc2)c1=O	-6%	-1%	-17%	-1	-10%
Cc1cc2oc(=O)sc2cc1NS(=O)(=O)c1cccc2cccnc12	1%	?	-3%	-69*	28%
C[C@](N)(COP(=O)(O)O)C(=O)O	/	/	-16%	/	-15%
N#CCC(=O)N/N=C/c1c2ccccc2cc2ccccc12	?	18µM*	?	-3	11µM*
COc1ccc(CNC(=O)O[C@]23C[C@H]4C(=O)N(c5ccccc5)C(=O)[C@H]4C[C@@]2(O)CN(S(=O)(=O)c2ccc(C)cc2)C3)cc1OC	/	/	/	9	/
CCC/C(=N/NC(=O)c1csc(C)c1C)c1ccc(Cl)s1	5%	26%	?	2	16µM*
CCc1ccc(N2CN(CCc3ccccc3)CNC2=S)cc1	-11%	-1%	6.3µM*	18	1.3µM*
CCc1nc2c(OCC(=O)c3ccc(Cl)cc3Cl)cccn2c1N(C=O)Cc1ccccc1	/	/	/	-8	/
C=CCOC(=O)C(C(C)=O)C(NC(=O)OC)c1cccc(C)c1 (stereo unspecified)	/	/	3%[10 µM]	/	-7%[10 µM]
COc1ccc(/C=N/NC(=O)c2nc(-c3ccccc3)cc(-c3ccccc3)n2)cc1	2%	?	-4%	-80*	29%
CNC1C(O)C(OC2C(NC(=O)C(O)CN)CC(N)C(OC3OC(CN)C(O)C(O)C3O)C2O)OCC1(C)O (stereo unspecified)	3%	-3%	0%	/	11%[10 µM]
C[C@H](O)[C@@H]1C(=O)N2CCc3ccc(N4CCN(C)CC4)cc3[C@@H]2C[C@@H]1N(C)C(=O)c1cccnc1	/	/	/	8	/
O=C1c2ccccc2C(=O)c2c1ncn2-c1ccccc1	16µM*	?	?	43	11µM*
